Experimental data reported in PubChem BioAssay AID1159580 (chemical genetic matrix, 2015).
About 2,000 (36%) of roughly 5,500 compounds were called active. Not shown: some 18% with an inconclusive outcome. No stated cut-off is given here; in the data, active means normalized growth mostly below about 0.91 (no sharp cut-off); inconclusive means no clear call, values can overlap the other calls; inactive means mostly above about 0.92. The list shows a part of the results.

Assay: chemical genetic growth profiling, strain panel (AID 1159580);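 further: tested at 20 µM; growth read once vehicle control cultures reached saturation at 30 °C; 1 = growth at the plate median or of vehicle wells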
Conditions: growth OD

Measured: normalized growth

C[C@]12CCC(=O)C=C1CCC1C2C(=O)C[C@@]2(C)C1CC[C@]2(O)C(=O)CO (stereo partly drawn)
inactive: S. cerevisiae deletion strains, locus YJL187C, strain SWE1, stronger effect = lower value 1.01 | S. cerevisiae deletion strains, locus YJR043C, strain POL32, stronger effect = lower value 1 | S. cerevisiae deletion strains, locus YJR066W, strain TOR1, stronger effect = lower value 0.967 | S. cerevisiae deletion strains, locus YKL009W, strain mrt4, stronger effect = lower value 1.06 | S. cerevisiae deletion strains, locus YKL068W, stronger effect = lower value 1.01 | S. cerevisiae deletion strains, locus YKL085W, strain MDH1 (second series), stronger effect = lower value 0.994 | S. cerevisiae deletion strains, locus YKL085W, strain MDH1, stronger effect = lower value 0.994 | S. cerevisiae deletion strains, locus YKL160W, strain elf1, stronger effect = lower value 1 | S. cerevisiae deletion strains, locus YKR001C, strain vps1, stronger effect = lower value 0.998 | S. cerevisiae deletion strains, locus YKR026C, strain gcn3, stronger effect = lower value 0.99 | S. cerevisiae deletion strains, locus YKR091W, strain srl3, stronger effect = lower value 0.999 | S. cerevisiae deletion strains, locus YLL001W, strain dnm1, stronger effect = lower value 1.03 | S. cerevisiae deletion strains, locus YLL026W, stronger effect = lower value 1 | S. cerevisiae deletion strains, locus YLL041C, strain sdh2, stronger effect = lower value 1.01 | S. cerevisiae deletion strains, locus YLR027C, strain aat2, stronger effect = lower value 1.01 | S. cerevisiae deletion strains, locus YLR039C, strain RIC1, stronger effect = lower value 1.01 | S. cerevisiae deletion strains, locus YLR058C, strain SHM2, stronger effect = lower value 0.981 | S. cerevisiae deletion strains, locus YLR102C, strain apc9, stronger effect = lower value 0.995 | S. cerevisiae deletion strains, locus YLR113W, strain HOG1, stronger effect = lower value 0.951 | S. cerevisiae deletion strains, locus YLR221C, strain rsa3, stronger effect = lower value 1 | S. cerevisiae deletion strains, locus YLR258W, strain gsy2, stronger effect = lower value 1.01 | S. cerevisiae deletion strains, locus YLR262C, strain YPT6 (second series), stronger effect = lower value 0.995 | S. cerevisiae deletion strains, locus YLR262C, strain YPT6, stronger effect = lower value 1.03 | S. cerevisiae deletion strains, locus YLR268W, strain sec22, stronger effect = lower value 1.05 | S. cerevisiae deletion strains, locus YLR320W, strain mms22, stronger effect = lower value 0.988 | S. cerevisiae deletion strains, locus YLR330W, strain CHS5, stronger effect = lower value 1 | S. cerevisiae deletion strains, locus YLR342W, strain FKS1 (second series), stronger effect = lower value 1.03 | S. cerevisiae deletion strains, locus YLR342W, strain FKS1, stronger effect = lower value 0.992 | S. cerevisiae deletion strains, locus YLR357W, strain rsc2, stronger effect = lower value 0.993 | S. cerevisiae deletion strains, locus YLR370C, strain arc18, stronger effect = lower value 1.01 | S. cerevisiae deletion strains, locus YLR371W, strain rom2, stronger effect = lower value 1.01 | S. cerevisiae deletion strains, locus YLR384C, strain iki3, stronger effect = lower value 1 | S. cerevisiae deletion strains, locus YLR418C, strain cdc73, stronger effect = lower value 1.03 | S. cerevisiae deletion strains, locus YML016C, strain PPZ1, stronger effect = lower value 1 | S. cerevisiae deletion strains, locus YML032C, strain rad52, stronger effect = lower value 0.957 | S. cerevisiae deletion strains, locus YML120C, strain ndi1, stronger effect = lower value 1.02 | S. cerevisiae deletion strains, locus YML124C, strain tub3, stronger effect = lower value 1 | S. cerevisiae deletion strains, locus YMR058W, strain fet3, stronger effect = lower value 0.998 | S. cerevisiae deletion strains, locus YMR078C, strain ctf18, stronger effect = lower value 1 | S. cerevisiae deletion strains, locus YMR125W, strain sto1, stronger effect = lower value 1 | S. cerevisiae deletion strains, locus YMR129W, stronger effect = lower value 0.989 | S. cerevisiae deletion strains, locus YMR205C, strain PFK2, stronger effect = lower value 0.987 | S. cerevisiae deletion strains, locus YMR223W, strain ubp8, stronger effect = lower value 0.977 | S. cerevisiae deletion strains, locus YMR231W, strain pep5, stronger effect = lower value 1.01 | S. cerevisiae deletion strains, locus YMR263W, strain SAP30, stronger effect = lower value 1 | S. cerevisiae deletion strains, locus YMR307W, strain GAS1, stronger effect = lower value 1.03 | S. cerevisiae deletion strains, locus YNL067W, strain RPL9B, stronger effect = lower value 1 | S. cerevisiae deletion strains, locus YNL071W, strain lat1, stronger effect = lower value 1.01 | S. cerevisiae deletion strains, locus YNL183C, strain NPR1, stronger effect = lower value 0.926 | S. cerevisiae deletion strains, locus YNL209W, strain ssb2, stronger effect = lower value 1 | S. cerevisiae deletion strains, locus YNL233W, strain BNI4, stronger effect = lower value 0.994 | S. cerevisiae deletion strains, locus YNL248C, strain rpa49, stronger effect = lower value 1 | S. cerevisiae deletion strains, locus YNL250W, strain rad50, stronger effect = lower value 0.999 | S. cerevisiae deletion strains, locus YNL271C, strain bni1, stronger effect = lower value 1 | S. cerevisiae deletion strains, locus YNL298W, strain CLA4, stronger effect = lower value 1.02 | S. cerevisiae deletion strains, locus YNL307C, strain MCK1, stronger effect = lower value 1.01 | S. cerevisiae deletion strains, locus YNL322C, strain KRE1 (second series), stronger effect = lower value 1 | S. cerevisiae deletion strains, locus YNR049C, strain mso1, stronger effect = lower value 1.01 | S. cerevisiae deletion strains, locus YNR052C, strain pop2, stronger effect = lower value 1 | S. cerevisiae deletion strains, locus YOL012C, strain htz1 0.71 | S. cerevisiae deletion strains, locus YOL147C, strain pex11, stronger effect = lower value 1.01 | S. cerevisiae deletion strains, locus YOR001W, strain rrp6, stronger effect = lower value 1.01 | S. cerevisiae deletion strains, locus YOR061W, strain CKA2, stronger effect = lower value 1.01 | S. cerevisiae deletion strains, locus YOR069W, strain VPS5, stronger effect = lower value 1.01 | S. cerevisiae deletion strains, locus YOR070C, strain gyp1, stronger effect = lower value 1.01 | S. cerevisiae deletion strains, locus YOR080W, strain dia2, stronger effect = lower value 1 | S. cerevisiae deletion strains, locus YOR083W, strain WHI5, stronger effect = lower value 1 | S. cerevisiae deletion strains, locus YOR106W, strain vam3, stronger effect = lower value 1.01 | S. cerevisiae deletion strains, locus YOR136W, strain idh2, stronger effect = lower value 1.01 | S. cerevisiae deletion strains, locus YOR144C, strain elg1, stronger effect = lower value 1 | S. cerevisiae deletion strains, locus YOR184W, strain ser1, stronger effect = lower value 1.03 | S. cerevisiae deletion strains, locus YOR231W, strain MKK1, stronger effect = lower value 0.985 | S. cerevisiae deletion strains, locus YOR265W, strain rbl2, stronger effect = lower value 1.02 | S. cerevisiae deletion strains, locus YOR270C, strain vph1, stronger effect = lower value 1.04 | S. cerevisiae deletion strains, locus YOR290C, strain snf2, stronger effect = lower value 0.964 | S. cerevisiae deletion strains, locus YOR316C, strain cot1, stronger effect = lower value 1 | S. cerevisiae deletion strains, locus YPL051W, strain arl3, stronger effect = lower value 1.02 | S. cerevisiae deletion strains, locus YPL055C, strain LGE1, stronger effect = lower value 0.992 | S. cerevisiae deletion strains, locus YPL078C, strain atp4, stronger effect = lower value 1.01 | S. cerevisiae deletion strains, locus YPL106C, strain sse1, stronger effect = lower value 0.96 | S. cerevisiae deletion strains, locus YPL240C, strain hsp82, stronger effect = lower value 0.981 | S. cerevisiae deletion strains, locus YPL256C, strain CLN2, stronger effect = lower value 0.981 | S. cerevisiae deletion strains, locus YPR119W, strain clb2, stronger effect = lower value 1 | S. cerevisiae deletion strains, locus YPR141C, strain kar3, stronger effect = lower value 0.994 | S. cerevisiae deletion strains, locus YPR163C, strain tif3, stronger effect = lower value 0.996 | S. cerevisiae deletion strains, locus YPR167C, strain met16, stronger effect = lower value 1.01 | S. cerevisiae deletion strains, strain wtn01, stronger effect = lower value 1.05 | S. cerevisiae strains, strain wild type, stronger effect = lower value 0.995
